Assay results as given in publication doi:10.1101/2024.03.05.583629.

Target: pT7_6His-AlfaTag-HOXD13 (human, UniProt P35453 263-343)
Assay: PADIT-seq
Conditions: dsDNA, one strand shown

Chain of pT7_6His-AlfaTag-HOXD13 (P35453 263-343): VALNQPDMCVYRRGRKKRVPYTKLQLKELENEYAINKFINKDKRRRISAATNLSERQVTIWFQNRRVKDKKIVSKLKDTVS

First: CTCGAGGATATCAAGATCTGGCCTCGGCTGAGTAAAAGGAACCTCTAGCTAGCCGACTCACTATAGGGATAATCGCCCTGAGCAAAGACC
Second: CTCGAGGATATCAAGATCTGGCCTCGGCATCGTAAAAGGAACCTCTAGCTAGCCGACTCACTATAGGGATAATCGCCCTGAGCAAAGACC
The binding signal of the first is lower: 0.229 ± 0.0993 log2FC for the first, 2.79 ± 0.0886 log2FC for the second.

Going from “CTCGAGGATATCAAGATCTGGCCTCGGCCTCATAAAAGGAACCTCTAGCTAGCCGACTCACTATAGGGATAATCGCCCTGAGCAAAGACC” to “CTCGAGGATATCAAGATCTGGCCTCGGCTTTTTATACGGAACCTCTAGCTAGCCGACTCACTATAGGGATAATCGCCCTGAGCAAAGACC”, the binding signal falls from 3.06 ± 0.0788 log2FC to 2.44 ± 0.0818 log2FC.

Compared with “CTCGAGGATATCAAGATCTGGCCTCGGCATTTTAAAAGGAACCTCTAGCTAGCCGACTCACTATAGGGATAATCGCCCTGAGCAAAGACC”, “CTCGAGGATATCAAGATCTGGCCTCGGCACCTTAAAAGGAACCTCTAGCTAGCCGACTCACTATAGGGATAATCGCCCTGAGCAAAGACC” is lower in binding signal: 2.49 ± 0.0611 log2FC for the first, 0.52 ± 0.102 log2FC for the second.

“CTCGAGGATATCAAGATCTGGCCTCGGCCGCCCATTTGGAACCTCTAGCTAGCCGACTCACTATAGGGATAATCGCCCTGAGCAAAGACC” and “CTCGAGGATATCAAGATCTGGCCTCGGCGCGCTCGCGGGAACCTCTAGCTAGCCGACTCACTATAGGGATAATCGCCCTGAGCAAAGACC” are within error of each other in binding signal: -0.832 ± 0.113 log2FC for the first, -1.06 ± 0.163 log2FC for the second.

Going from “CTCGAGGATATCAAGATCTGGCCTCGGCTTTTTACGCGGAACCTCTAGCTAGCCGACTCACTATAGGGATAATCGCCCTGAGCAAAGACC” to “CTCGAGGATATCAAGATCTGGCCTCGGCCGCTATCGCGGAACCTCTAGCTAGCCGACTCACTATAGGGATAATCGCCCTGAGCAAAGACC”, the binding signal falls from 2.08 ± 0.0867 log2FC to -0.806 ± 0.119 log2FC.

Compared with “CTCGAGGATATCAAGATCTGGCCTCGGCATTTTAGCAGGAACCTCTAGCTAGCCGACTCACTATAGGGATAATCGCCCTGAGCAAAGACC”, “CTCGAGGATATCAAGATCTGGCCTCGGCGTGCTAAAAGGAACCTCTAGCTAGCCGACTCACTATAGGGATAATCGCCCTGAGCAAAGACC” is lower in binding signal: 0.721 ± 0.101 log2FC for the first, -0.142 ± 0.0902 log2FC for the second.

“CTCGAGGATATCAAGATCTGGCCTCGGCATTTTAAACGGAACCTCTAGCTAGCCGACTCACTATAGGGATAATCGCCCTGAGCAAAGACC” gave a binding signal of 1.29 ± 0.0911 log2FC.
